Experimental data taken from ChEMBL document CHEMBL3988442, “University of Dundee, Small-Polar-MMV Screening Library” (2021).
Where “and” joins values, the source holds several entries; their conditions need not be identical. Identical values can stand only once. For some assays here: Potency and affinity values are given separately.

Assays:
Set-up in all cases: scale not given: direction of the effect not stated beside the values
[1] = molecular target: Protein translocase subunit SecA (Escherichia coli (strain K12)) (UniProt P10408); assay: Assay to Identify E. coli SecA ATPase Inhibitors; assay type: functional; details: 30 µM
[2] = molecular target: T1, Ubiquitin-activating enzyme e1, putative (Leishmania donovani (strain BPK282A1)) (UniProt E9BSI1); assay: Leishmania donovani Ubiquitin Activating Enzyme (LdE1); assay type: functional; details: 30 µM
T1 sequence (whole entry): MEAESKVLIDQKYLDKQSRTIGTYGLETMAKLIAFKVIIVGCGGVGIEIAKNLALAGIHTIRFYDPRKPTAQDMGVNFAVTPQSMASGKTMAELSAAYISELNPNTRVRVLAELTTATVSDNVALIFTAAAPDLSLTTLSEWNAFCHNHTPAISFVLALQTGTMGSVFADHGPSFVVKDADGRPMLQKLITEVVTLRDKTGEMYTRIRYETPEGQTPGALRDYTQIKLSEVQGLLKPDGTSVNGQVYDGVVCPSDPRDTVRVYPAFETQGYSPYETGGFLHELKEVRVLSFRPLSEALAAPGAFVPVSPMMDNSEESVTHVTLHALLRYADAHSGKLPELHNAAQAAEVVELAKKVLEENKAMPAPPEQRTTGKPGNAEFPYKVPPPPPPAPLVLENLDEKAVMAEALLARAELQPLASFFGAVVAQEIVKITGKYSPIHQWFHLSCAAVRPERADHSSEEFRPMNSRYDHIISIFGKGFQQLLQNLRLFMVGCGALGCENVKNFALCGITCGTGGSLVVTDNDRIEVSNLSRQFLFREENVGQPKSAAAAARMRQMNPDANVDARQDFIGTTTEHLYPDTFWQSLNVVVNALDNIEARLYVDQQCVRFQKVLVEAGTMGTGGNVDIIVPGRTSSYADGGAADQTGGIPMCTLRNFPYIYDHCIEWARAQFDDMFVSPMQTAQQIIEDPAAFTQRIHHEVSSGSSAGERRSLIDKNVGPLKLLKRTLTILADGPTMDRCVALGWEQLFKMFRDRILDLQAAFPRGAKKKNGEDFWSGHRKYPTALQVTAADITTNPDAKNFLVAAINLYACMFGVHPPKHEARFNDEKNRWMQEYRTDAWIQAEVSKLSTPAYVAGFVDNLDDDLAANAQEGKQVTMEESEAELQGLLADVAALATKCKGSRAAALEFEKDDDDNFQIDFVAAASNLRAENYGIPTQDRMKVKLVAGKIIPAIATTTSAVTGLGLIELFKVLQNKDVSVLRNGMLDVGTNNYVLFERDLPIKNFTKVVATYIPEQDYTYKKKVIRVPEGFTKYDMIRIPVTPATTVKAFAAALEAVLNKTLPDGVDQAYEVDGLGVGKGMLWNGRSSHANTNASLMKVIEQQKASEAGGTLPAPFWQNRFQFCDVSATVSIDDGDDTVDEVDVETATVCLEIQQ

[3] = molecular target: Sialic acid-binding Ig-like lectin 9 (Homo sapiens) (UniProt Q9Y336); assay: Hs-Siglec9 ALPHAscreen SOP 20170721; details: 10 µM
Trypanosoma cruzi = assay: Trypanosoma cruzi phosphomannomutase and mannose-1-phosphate guanylyltransferase assay; assay type: functional; details: 10 µM
[4] = molecular target: T2, Arginase-2, mitochondrial (Homo sapiens) (UniProt P78540); assay: in vitro enzyme assay to detect the production of urea directly proportional to the activity of Arginase II; assay type: functional; details: 33.3 µM; also: in the data most compounds retested in dose-response had high values
T2 sequence (whole entry): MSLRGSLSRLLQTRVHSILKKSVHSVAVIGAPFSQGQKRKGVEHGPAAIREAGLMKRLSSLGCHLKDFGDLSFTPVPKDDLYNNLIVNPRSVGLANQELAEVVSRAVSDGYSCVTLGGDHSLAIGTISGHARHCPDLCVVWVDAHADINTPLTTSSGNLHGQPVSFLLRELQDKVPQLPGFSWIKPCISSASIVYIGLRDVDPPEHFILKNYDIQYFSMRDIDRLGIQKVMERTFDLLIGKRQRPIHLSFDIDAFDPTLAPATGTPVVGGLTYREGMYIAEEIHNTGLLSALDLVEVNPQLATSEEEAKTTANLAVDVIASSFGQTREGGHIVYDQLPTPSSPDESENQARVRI

[5] = molecular target: T3, Proteasome subunit beta (Trypanosoma cruzi) (UniProt O96673); assay: Trypanosoma cruzi proteasome chymotrypsin-like activity (TcProtChymo) assay.; also: in the data most compounds retested in dose-response had high values; assay type: functional; details: 9.37 µM
T3 sequence (whole entry): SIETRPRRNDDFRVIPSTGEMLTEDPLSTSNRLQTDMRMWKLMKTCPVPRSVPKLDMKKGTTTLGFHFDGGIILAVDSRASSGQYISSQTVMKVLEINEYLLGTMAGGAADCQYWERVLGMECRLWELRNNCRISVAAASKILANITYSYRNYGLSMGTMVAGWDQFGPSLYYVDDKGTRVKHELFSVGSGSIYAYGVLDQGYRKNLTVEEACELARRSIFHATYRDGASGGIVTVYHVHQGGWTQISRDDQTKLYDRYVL

Homo sapiens = species: Homo sapiens; assay: To identify inhibition of the IFN signalling (Jak-Stat) pathway via expression of an eGFP reporter gene under the control of an IFN-stimulated response element (ISRE) containing MxA promoter.; assay type: functional; details: 30 µM
[6] = molecular target: T4, Tyrosyl-tRNA synthetase, putative (Trypanosoma cruzi (strain CL Brener)) (UniProt Q4DSP6); assay: Trypanosoma cruzi tyrosyl tRNA synthetase (TcYRS) _High Tyrosine SOP; assay type: functional; details: 30 µM; also: in the data most compounds retested in dose-response had high values
T4 sequence (whole entry): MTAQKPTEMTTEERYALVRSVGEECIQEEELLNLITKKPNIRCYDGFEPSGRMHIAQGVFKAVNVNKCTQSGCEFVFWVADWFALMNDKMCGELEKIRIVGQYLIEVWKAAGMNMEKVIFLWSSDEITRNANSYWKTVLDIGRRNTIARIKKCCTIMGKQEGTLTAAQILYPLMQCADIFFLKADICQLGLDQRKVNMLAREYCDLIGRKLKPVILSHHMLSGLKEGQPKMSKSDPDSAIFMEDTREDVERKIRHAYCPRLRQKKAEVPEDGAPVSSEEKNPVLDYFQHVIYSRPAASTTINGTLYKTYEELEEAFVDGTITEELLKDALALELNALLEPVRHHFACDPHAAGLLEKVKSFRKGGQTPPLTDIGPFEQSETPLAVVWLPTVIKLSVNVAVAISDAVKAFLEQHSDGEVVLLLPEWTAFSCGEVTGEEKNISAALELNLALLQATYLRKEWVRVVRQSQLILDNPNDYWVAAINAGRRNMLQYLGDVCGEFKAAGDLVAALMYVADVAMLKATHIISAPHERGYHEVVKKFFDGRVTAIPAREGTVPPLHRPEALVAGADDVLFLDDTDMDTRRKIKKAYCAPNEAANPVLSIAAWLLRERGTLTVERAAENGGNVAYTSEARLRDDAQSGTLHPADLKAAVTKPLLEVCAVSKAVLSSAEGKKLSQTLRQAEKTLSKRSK

[7] = molecular target: T4, Tyrosyl-tRNA synthetase, putative (Trypanosoma cruzi (strain CL Brener)); assay: Trypanosoma cruzi tyrosyl tRNA synthetase (TcYRS) SOP; assay type: functional; details: 30 µM
[8] = molecular target: Chromo domain-containing protein 1 (Saccharomyces cerevisiae (strain ATCC 204508 / S288c) (Baker's yeast)) (UniProt P32657); assay: ScCHD-1 Enzyme Inhibition Assay; assay type: functional; details: 30 µM; also: in the data most compounds retested in dose-response had high values
N/A = assay: Trypanosoma cruzi proteasome luciferase counter-screen; assay type: functional; details: 9.37 µM

Sequence of Sialic acid-binding Ig-like lectin 9 (Homo sapiens) (Q9Y336 whole entry): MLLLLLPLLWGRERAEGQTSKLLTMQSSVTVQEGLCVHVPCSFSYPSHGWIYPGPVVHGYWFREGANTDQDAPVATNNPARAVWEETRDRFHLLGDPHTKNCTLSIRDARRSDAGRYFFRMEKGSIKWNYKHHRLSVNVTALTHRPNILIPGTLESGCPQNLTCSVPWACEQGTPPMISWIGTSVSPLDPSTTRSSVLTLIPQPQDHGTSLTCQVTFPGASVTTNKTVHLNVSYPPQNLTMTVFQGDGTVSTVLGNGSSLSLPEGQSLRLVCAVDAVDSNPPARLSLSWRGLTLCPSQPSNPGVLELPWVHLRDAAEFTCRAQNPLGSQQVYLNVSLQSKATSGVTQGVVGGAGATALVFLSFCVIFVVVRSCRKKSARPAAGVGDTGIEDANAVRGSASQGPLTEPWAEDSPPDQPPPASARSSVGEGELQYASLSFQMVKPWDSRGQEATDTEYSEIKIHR
Sequence of Protein translocase subunit SecA (Escherichia coli (strain K12)) (P10408 whole entry): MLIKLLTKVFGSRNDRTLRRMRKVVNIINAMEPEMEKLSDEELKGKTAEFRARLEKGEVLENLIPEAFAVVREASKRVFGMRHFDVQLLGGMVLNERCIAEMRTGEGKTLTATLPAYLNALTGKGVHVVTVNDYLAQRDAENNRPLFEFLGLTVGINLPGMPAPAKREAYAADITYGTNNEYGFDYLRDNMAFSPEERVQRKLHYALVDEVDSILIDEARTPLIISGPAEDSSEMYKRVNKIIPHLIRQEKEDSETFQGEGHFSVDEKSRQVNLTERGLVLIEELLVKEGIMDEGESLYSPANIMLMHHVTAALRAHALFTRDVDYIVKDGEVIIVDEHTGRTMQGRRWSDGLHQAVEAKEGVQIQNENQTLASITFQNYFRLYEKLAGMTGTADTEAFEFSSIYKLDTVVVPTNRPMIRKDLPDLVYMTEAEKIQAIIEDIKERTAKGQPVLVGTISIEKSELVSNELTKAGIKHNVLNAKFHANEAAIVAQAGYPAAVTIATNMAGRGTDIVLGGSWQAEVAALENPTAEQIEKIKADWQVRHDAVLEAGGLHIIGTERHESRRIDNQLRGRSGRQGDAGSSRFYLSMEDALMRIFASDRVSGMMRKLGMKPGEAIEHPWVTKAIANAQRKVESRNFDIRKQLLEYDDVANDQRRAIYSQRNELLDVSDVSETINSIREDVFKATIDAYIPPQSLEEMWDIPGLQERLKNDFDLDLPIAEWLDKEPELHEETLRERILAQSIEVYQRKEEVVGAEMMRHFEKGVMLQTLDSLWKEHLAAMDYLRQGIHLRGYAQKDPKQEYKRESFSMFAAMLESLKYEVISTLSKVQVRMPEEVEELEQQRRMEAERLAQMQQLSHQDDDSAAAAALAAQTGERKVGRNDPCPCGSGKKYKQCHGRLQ
Sequence of Chromo domain-containing protein 1 (Saccharomyces cerevisiae (strain ATCC 204508 / S288c) (Baker's yeast)) (P32657 whole entry, the tested form may be a part): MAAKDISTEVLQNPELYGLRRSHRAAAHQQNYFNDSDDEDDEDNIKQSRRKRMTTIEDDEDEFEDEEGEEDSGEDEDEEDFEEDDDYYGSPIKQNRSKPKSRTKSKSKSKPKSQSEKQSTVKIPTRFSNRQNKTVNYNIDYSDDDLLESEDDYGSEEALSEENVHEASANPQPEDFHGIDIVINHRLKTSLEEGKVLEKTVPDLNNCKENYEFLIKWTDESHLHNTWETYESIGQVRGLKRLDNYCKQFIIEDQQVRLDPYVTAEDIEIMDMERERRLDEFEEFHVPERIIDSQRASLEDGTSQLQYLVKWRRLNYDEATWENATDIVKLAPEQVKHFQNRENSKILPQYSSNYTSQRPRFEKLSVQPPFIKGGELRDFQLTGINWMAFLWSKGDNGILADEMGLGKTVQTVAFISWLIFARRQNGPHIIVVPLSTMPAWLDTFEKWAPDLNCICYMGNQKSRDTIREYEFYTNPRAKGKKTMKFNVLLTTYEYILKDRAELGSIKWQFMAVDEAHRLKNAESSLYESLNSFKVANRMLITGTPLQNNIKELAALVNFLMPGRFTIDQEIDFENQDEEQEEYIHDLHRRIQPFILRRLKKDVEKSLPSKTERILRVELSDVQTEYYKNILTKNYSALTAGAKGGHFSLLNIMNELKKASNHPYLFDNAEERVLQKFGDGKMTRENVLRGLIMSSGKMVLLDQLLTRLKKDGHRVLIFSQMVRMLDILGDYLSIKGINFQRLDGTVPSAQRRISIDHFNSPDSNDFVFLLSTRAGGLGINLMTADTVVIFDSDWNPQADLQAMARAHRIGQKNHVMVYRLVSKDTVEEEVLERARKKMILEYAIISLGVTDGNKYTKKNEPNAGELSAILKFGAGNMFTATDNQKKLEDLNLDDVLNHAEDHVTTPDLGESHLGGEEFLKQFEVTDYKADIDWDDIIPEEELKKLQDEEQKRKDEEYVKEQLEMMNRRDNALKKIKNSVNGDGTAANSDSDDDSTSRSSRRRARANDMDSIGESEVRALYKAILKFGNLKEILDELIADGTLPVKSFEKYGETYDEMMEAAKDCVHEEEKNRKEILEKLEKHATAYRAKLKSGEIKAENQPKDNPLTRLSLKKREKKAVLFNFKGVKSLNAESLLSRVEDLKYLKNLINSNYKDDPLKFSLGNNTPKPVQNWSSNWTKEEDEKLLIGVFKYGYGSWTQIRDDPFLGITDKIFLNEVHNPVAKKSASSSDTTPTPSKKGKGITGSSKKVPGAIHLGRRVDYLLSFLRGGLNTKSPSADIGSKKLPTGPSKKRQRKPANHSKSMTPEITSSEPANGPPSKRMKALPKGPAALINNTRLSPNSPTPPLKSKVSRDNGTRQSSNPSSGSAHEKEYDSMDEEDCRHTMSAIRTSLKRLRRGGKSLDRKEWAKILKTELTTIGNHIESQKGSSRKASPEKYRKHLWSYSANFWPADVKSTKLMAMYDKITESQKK

| SMILES | Percent Effect [1] [%] | Percent Effect [2] [%] | Percent Effect [3] [%] | Percent Effect (Trypanosoma cruzi) [%] | Percent Effect [4] [%] | Percent Effect [5] [%] | Percent Effect (Homo sapiens) [%] | Percent Effect [6] [%] | Percent Effect [7] [%] | Percent Effect [8] [%] | Percent Effect (N/A) |
| --- | --- | --- | --- | --- | --- | --- | --- | --- | --- | --- | --- |
| CC(C)(C)c1n[nH]c(C2CN(C(=O)CCc3cscn3)CCO2)n1 (centres undefined) | -2.17 | 7.69 | 15.8 | 4.41 | 5.33 | 0.597 | 6.37 | 3.35 | 13.2 | -1.16 |  |
| CCOCC1CC2(CCN(C(=O)c3ccccc3F)CC2)CO1 (centres undefined) | -6.56 | 6.49 | -7.4 | -3.41 | -7.29 | -0.794 | -3.95 | 2.63 | 7.69 | -0.095 |  |
| Cc1csc(Nc2nccnc2C2CCCN2C(=O)C(C)C)n1 (centres undefined) | 1.4 | 14.7 | -6.58 | -4.34 | -0.885 | 9.69 | 5.46 | 2.12 | 10 | -21.8 |  |
| CN1CCC/C1=N\S(=O)(=O)c1ccc(NC(=O)c2cccs2)cc1 | 0.351 | 15.6 | -0.824 | 3.73 | -3.48 | 12.5 | 8.73 | 7.84 | 21.2 | -10.9 |  |
| COC[C@@H]1CC[C@H]2[C@H](CCN2S(=O)(=O)c2cccc(C)c2)O1 | -1.1 | 6.49 | -6.71 | -4.38 | 2.43 | 16.1 | -2.75 | 0.526 | 5.13 | -2.87 |  |
| CN(C)c1ccccc1C(=O)N1C[C@@H](CN2CCOCC2)[C@@H](CO)C1 | -7.18 | 5.41 | 5.57 | 6.69 | -0.35 | 18.3 | 22.3 | 7.98 | 19.5 | -2.44 |  |
| CC(C)n1ccnc1C1CCN(C(=O)c2ccccc2)CC1 | -5.35 | 16.2 | 13.1 | 9.8 | 11.5 | 14 | 14.4 | 10.1 | 19.5 | -5 |  |
| CCCN(C(=O)COC)c1nc2c(s1)CCc1c-2cnn1C | 6.68 | 52 | 21 | -3.16 | 23.9 | 2.79 | 17.9 | -13.8 | -15 | -18.2 |  |
| COCCN1CCCN(C(=O)NC(C)Cn2cccn2)CC1 (centres undefined) | 0.234 | 15.6 | -4.18 | -8.77 | 4.3 | 10.9 | 14.4 | 5.88 | 11.8 | -2.79 |  |
| CC(C)Cc1nc(OCC(N)=O)c(C#N)c2c1CCC2 | -2.5 | 5.41 | 10.8 | -9.99 | 1.75 | 19.4 | 20.7 | 3.72 | 7.32 | -3.73 |  |
| CC(NC(=O)N1CCN(c2ccccc2)CC1)c1nncn1C (centres undefined) | 1.88 | 10.7 | -3.63 | -2.81 | 7.54 | 11.4 | 13.4 | 3.68 | 5.13 | -13.8 |  |
| CN1[C@@H](C(=O)NCC2CC2)C[C@@H]2CN(Cc3ccco3)C[C@@H]21 | -3.17 | 19.5 | -3.11 | -6.57 | 3.65 | 19.5 | 13.8 | 5.8 | 10 | -4.24 |  |
| CCc1n[nH]c(C2CN(C(=O)c3nc(C)n4ccccc34)CCO2)n1 (centres undefined) | -2.26 | 13 | 11.1 | -1.49 | 10 | 9.82 | -10.3 | 4.9 | 16.5 | -11 |  |
| Cc1[nH]/c(=N\C(=O)c2csc(NC3CC3)n2)sc1C | -5.11 | 8.11 | -0.99 | -1.84 | -1.75 |  | 10.7 | 11.2 | 14.6 | 14.5 |  |
| Cc1ccc(Cl)cc1N1CCC(CNC(=O)CCn2ccnc2)C1 (centres undefined) | -4.06 | 5.13 | -8.73 | 10.8 | 2.05 | 12.2 | 9.72 | 12.9 | 22.9 | -4.33 |  |
| Cc1nn(C)c(Cl)c1CNCc1ccc(OCC(N)=O)cc1 | -6.28 | 10.7 | 0.0227 | 4.42 | 2.22 | 10.9 | 16.6 | 1.58 | 12.8 | -10.2 |  |
| COc1ccccc1OC1CCN(Cc2cnc(N(C)C)nc2)CC1 | -8.85 | 0 | 3.25 | -1.84 | -3.15 |  | 1.97 | 3.72 | 9.76 | -4 | 13.7% and 17.2% |
| Cc1ccccc1N1CCN(C(=O)c2ccc[nH]2)C(C)C1 (centres undefined) | -7.84 | 2.7 | 33.4 | 5.92 | -2.45 | 9.25 | 27.5 | 1.6 | 9.76 | -1.74 |  |
| Cc1nc(-c2cccc(C(=O)O)c2)cc(C2CCN(C(C)C)C2)n1 (centres undefined) | -2.85 | 6.67 | 1.03 | -1.18 | 4.87 | 9.69 | 1.3 | 6.35 | 17.5 | -15.1 |  |
| O=C(NCCCn1ccnc1)N1CCN(c2cccs2)CC1 | -5.79 | -10.4 | 7.23 | 2.42 | -9.22 | 12.8 | -11.9 | 28.4 | 11.8 | 0.725 |  |
| CC(C)c1nc(CN(C)C2CCN(CCNS(C)(=O)=O)C2)no1 (centres undefined) | -0.486 | 15.6 | -6.45 | -5.78 | -11.7 | 12.5 | 12.2 | 3.92 | 7.06 | -13 |  |
